Our source for the AC50 and outcome values is PubChem BioAssay AID1117313 (National Center for Advancing Translational Sciences (NCATS), 2015).

Calls of active or inactive are those of the source. The call rests on the fitted dose curve.

For the assay the following is noted: Ebola virus entry reporter assay, ratio channel. On the technique in general: In a reporter assay the amount or activity of a reporter protein is the signal.
With `CCCSc1ccc2nc(NC(=O)OC)[nH]c2c1`, the AC50 is 4320 nM (active).

Take `CC[C@]1(O)C[C@H]2CN(CCc3c([nH]c4ccccc34)[C@@](C(=O)OC)(c3cc4c(cc3OC)N(C=O)[C@H]3[C@@](O)(C(=O)OC)[C@H](OC(C)=O)[C@]5(CC)C=CCN6CC[C@]43[C@@H]65)C2)C1`: the AC50 is 137 nM (active).

On to `CC[C@]1(O)C[C@@H]2CN(CCc3c([nH]c4ccccc34)[C@@](C(=O)OC)(c3cc4c(cc3OC)N(C)[C@H]3[C@@](O)(C(=O)OC)[C@H](OC(C)=O)[C@]5(CC)C=CCN6CC[C@]43[C@@H]65)C2)C1`, for which the concentration at half-maximal activity (AC50) was 122 nM (active).

Regarding `COC(=O)Nc1nc2ccc(C(=O)c3cccs3)cc2[nH]1`, the AC50 is 544 nM (active).

In the case of `COc1cccc2c1C(=O)c1c(O)c3c(c(O)c1C2=O)C[C@@](O)(C(C)=O)C[C@H]3O[C@H]1C[C@H](N)[C@H](O)[C@H](C)O1`, the concentration at half-maximal activity (AC50) was 2730 nM (active).

As for `C[C@]12CC[C@@H]3c4ccc(O)cc4C[C@@H](CCCCCCCCCS(=O)CCCC(F)(F)C(F)(F)F)[C@H]3[C@@H]1CC[C@@H]2O` (some centres undefined), the result was inactive.

As for `CN1CCC[C@@H]1CCO[C@](C)(c1ccccc1)c1ccc(Cl)cc1`, the half-maximal activity concentration (AC50) was 1530 nM (active).

In the case of `CN(C)CCOc1ccc(/C(=C(/CCCl)c2ccccc2)c2ccccc2)cc1`, the half-maximal activity concentration (AC50) was 1090 nM (active).

On to `NCCCC(O)(P(=O)(O)O)P(=O)(O)O`, for which the outcome was inactive.

`CC[C@H]1OC(=O)[C@H](C)[C@@H](O[C@H]2C[C@@](C)(OC)[C@@H](O)[C@H](C)O2)C(C)[C@@H](O[C@@H]2O[C@H](C)C[C@H](N(C)C)[C@@H]2O)[C@](C)(OC)C[C@@H](C)C(=O)[C@H](C)[C@@H](O)[C@]1(C)O` (some centres undefined): the AC50 was 4850 nM (active).

On to `CN(C)CCCN1c2ccccc2CCc2ccc(Cl)cc21`, for which the half-maximal activity concentration (AC50) was 5440 nM (active).

Consider `CCC1=C[C@@H]2CN(C1)Cc1c([nH]c3ccccc13)[C@@](C(=O)OC)(c1cc3c(cc1OC)N(C)[C@H]1[C@@](O)(C(=O)OC)[C@H](OC(C)=O)[C@]4(CC)C=CCN5CC[C@]31[C@@H]54)C2`, for which the AC50 is 86.3 nM (active).

As to `Cc1nnc(C(C)C)n1C1C[C@H]2CC[C@@H](C1)N2CC[C@H](NC(=O)C1CCC(F)(F)CC1)c1ccccc1` (some centres undefined), the result was inactive.

On to `COC(=O)Nc1nc2ccc(C(=O)c3ccccc3)cc2[nH]1`, for which the AC50 is 3430 nM (active).

Turning to `CCN(CC)CCNC(=O)c1c(C)[nH]c(/C=C2\C(=O)Nc3ccc(F)cc32)c1C`, the AC50 was 1530 nM (active).

For `C[C@@H]1O[C@@H](O[C@H]2CC[C@@]3(C)[C@H](CC[C@@H]4[C@H]3C[C@@H](O)[C@]3(C)[C@@H](C5=CC(=O)OC5)CC[C@]43O)C2)C[C@H](O)[C@@H]1O[C@H]1C[C@H](O)[C@H](O[C@H]2C[C@H](O)[C@@H](O)[C@@H](C)O2)[C@H](C)O1` (stereo in doubt), the AC50 is 1400 nM (active).

For `CO[C@H]1C[C@@H]2CC[C@@H](C)[C@@](O)(O2)C(=O)C(=O)N2CCCC[C@@H]2C(=O)O[C@H]([C@@H](C)C[C@@H]2CC[C@H](O)[C@H](OC)C2)CC(=O)[C@H](C)C=C(C)[C@@H](O)[C@@H](OC)C(=O)[C@H](C)C[C@H](C)C=CC=CC=C1C`, the outcome was inactive.

`CO[C@H]1C[C@@H]2CC[C@@H](C)[C@@](O)(O2)C(=O)C(=O)N2CCCC[C@@H]2C(=O)O[C@H]([C@H](C)C[C@@H]2CC[C@H](OCCO)[C@H](OC)C2)CC(=O)[C@H](C)C=C(C)[C@@H](O)[C@@H](OC)C(=O)[C@H](C)C[C@H](C)C=CC=CC=C1C`: the outcome was inactive.

`CCCCc1oc2ccc(NS(C)(=O)=O)cc2c1C(=O)c1ccc(OCCCN(CCCC)CCCC)cc1`: the AC50 is 2430 nM (active).

As to `CN1[C@@H]2CC[C@H]1CC(OC(c1ccccc1)c1ccccc1)C2` (some centres undefined), the AC50 was 3850 nM (active).

On to `CN1CCN(CCCN2c3ccccc3Sc3ccc(C(F)(F)F)cc32)CC1`, for which the AC50 is 2730 nM (active).

For `COC1=CC(=O)C[C@@H](C)[C@]12Oc1c(Cl)c(OC)cc(OC)c1C2=O`, the outcome was inactive.

In the case of `CC[C@H]1OC(=O)[C@H](C)[C@@H](O[C@H]2C[C@@](C)(OC)[C@@H](O)[C@H](C)O2)[C@H](C)[C@@H](O[C@@H]2O[C@H](C)C[C@H](N(C)C)[C@@H]2O)[C@](C)(O)C[C@@H](C)CN(C)[C@H](C)[C@@H](O)[C@]1(C)O`, the half-maximal activity concentration (AC50) is 3060 nM (active).

For `CCCNCC(O)COc1ccccc1C(=O)CCc1ccccc1` (centres undefined), the AC50 was 8630 nM (active).

The AC50 is the concentration giving half of the maximal activity seen.
